Screening results deposited in PubChem BioAssay by National Center for Advancing Translational Sciences (NCATS).
Compounds with a hit are over-represented: about 3.3% of the library has one in this group of screens.
Sm TGR inh: qHTS Assay for the Inhibitors of Schistosoma Mansoni Peroxiredoxins; Schistosoma mansoni thioredoxin glutathione reductase (TGR), Q962Y6; purified TGR, DTNB reduction, TNB absorbance 405 nm; Potency, µM (titrated, usually from 114 µM), usual class: inhibitors; 360,000 compounds, 3% hits; AID 485364, 2010; note: nearly all actives have a fitted effect of over 60% in size
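Kinetic colorimetric format: TGR-catalysed, NADPH-driven DTNB reduction monitored via TNB absorbance. Enzyme dispensed at 20 nM; compound exposure 15 min at room temperature before reaction start.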
LmPK inhibitor: qHTS Assay for Inhibitors of Leishmania Mexicana Pyruvate Kinase (LmPK); Q27686; purified LmPK, Kinase-Glo ATP luminescence, 1 h; Potency, µM (series often up to 57.5 µM), usual class: inhibitors; 290,000 compounds, 0.37% hits
Target sequence (Q27686 whole entry, looked up): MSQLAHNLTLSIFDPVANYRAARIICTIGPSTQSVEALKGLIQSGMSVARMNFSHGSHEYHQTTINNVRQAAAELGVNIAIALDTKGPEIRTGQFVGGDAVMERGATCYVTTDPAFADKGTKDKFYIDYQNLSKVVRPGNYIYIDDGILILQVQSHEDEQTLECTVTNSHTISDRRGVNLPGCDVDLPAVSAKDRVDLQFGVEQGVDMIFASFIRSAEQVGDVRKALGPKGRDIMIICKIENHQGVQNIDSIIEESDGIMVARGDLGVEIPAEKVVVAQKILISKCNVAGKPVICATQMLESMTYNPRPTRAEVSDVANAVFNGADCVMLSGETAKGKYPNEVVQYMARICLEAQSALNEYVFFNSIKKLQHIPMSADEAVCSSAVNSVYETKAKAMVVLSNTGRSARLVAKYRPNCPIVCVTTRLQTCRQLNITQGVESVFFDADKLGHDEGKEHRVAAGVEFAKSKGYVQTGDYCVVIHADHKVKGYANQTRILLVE
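0.1 nM LmPK, 0.5 mM PEP, 0.1 mM ADP; 50 mM imidazole pH 7.2, 7 mM MgCl2, 50 mM KCl; 1 h RT. Kinase-Glo luminescence readout, normalized to no-enzyme (full inhibition) and uninhibited wells.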
TbPYK inhibitor: qHTS of Trypanosoma Brucei Inhibitors; pyruvate kinase (Trypanosoma brucei), Q57TT1; TbPYK enzyme, Kinase-Glo Plus ATP luminescence, 45 min; Potency, µM (titrated, usually from 76.8 µM), most hits filed as inhibitors; 410,000 compounds, 0.12% hits; note: nearly all actives have a fitted effect of over 50% in size
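Activity of T. brucei pyruvate kinase was followed by Kinase-Glo Plus luminescence after the enzyme reacted 45 min at room temperature with 130 uM ADP (final) and substrate. Test compounds were added before ADP at multiple concentrations.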
SARS PLP yeast: qHTS of Yeast-based Assay for SARS-CoV PLP | S. cerevisiae expressing SARS-CoV PLpro, growth rescue | Potency, µM (highest dose often 32.9 µM), hits mostly activators | 330,000 compounds, 0.19% hits | AID 485353, 2010; calls by dose curve; note: nearly all actives have a fitted effect of over 55% in size
RE007 growth inh: qHTS Assay for Inhibitors of the HIV-1 protein Vpr; Potency, µM (series often up to 92.2 µM), most hits filed as inhibitors; 360,000 compounds, 0.21% hits; S. pombe RE007 Vpr strain, BacTiter-Glo ATP luminescence, 24 h; active = well fitted falling curve with a large enough effect; inconclusive = small, poorly fitted or top-dose-only effect; inactive = no such curve, though single readings can be large or run the other way; note: nearly all actives have a fitted effect of over 50% in size
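Fission yeast strain RE007, carrying one chromosomally integrated HIV-1 vpr copy, was seeded at OD 0.01 in PMG+AL medium with 23 nL pinned compound. After 24 h at 30 °C and 99% humidity, viability was read by BacTiter-Glo luminescence.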
NS1 function inh: qHTS Assay for Inhibitors of Influenza NS1 Protein Function. Potency, µM (series often up to 46.1 µM). AID 2326, 2010. 270,000 compounds, 0.4% hits; calls by dose curve; note: actives are rising curves; nearly all actives have a fitted effect of over 50% in size
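Read-out: OD600 growth recovery of NS1-expressing budding yeast. Cells grown overnight at 30C in -URA glucose medium, washed, resuspended and diluted 1:100 in 2% galactose assay medium, pH 6.0. Same strain lacking NS1 served as positive control.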
Large screens that a line does not name were inactive. Unless noted, calls come from the whole dose curve; as a rule, active = well fitted curve in the direction sought with a large enough effect; inconclusive = small, poorly fitted or top-dose-only effect, or another doubt; inactive = no such curve, though single readings can be large; an effect the other way counts as inactive or inconclusive.

CCOC(=O)C1(CC)NC(c2ccco2)C2C(=O)N(c3ccc(C)cc3)C(=O)C21 (configuration not stated)	Sm TGR inh 45µM
CN(C)CCN(Cc1ccccc1)S(=O)(=O)c1cccc2cccnc12	none (no result: Sm TGR inh, LmPK inhibitor, TbPYK inhibitor, SARS PLP yeast, RE007 growth inh)
Cc1cn2c(=O)cc(COC(=O)COc3ccc(C)c(C)c3)nc2s1	none (no result: LmPK inhibitor, SARS PLP yeast, RE007 growth inh, NS1 function inh)
COc1ccc(C(=O)NC(=S)Nc2ccc(S(=O)(=O)Nc3cc(OC)ncn3)cc2)cc1	Sm TGR inh 20µM
S=C(NCc1ccncc1)Nc1ccc(Br)cc1Cl	Sm TGR inh 35.5µM
O=C(O)/C=C/C(=O)Nc1ccccc1-c1ccccc1NC(=O)/C=C/C(=O)O	Sm TGR inh 8.91µM
N#Cc1ccc2c(c1)C[C@]1(c3ccsc3)Oc3c(c(=O)oc4ccccc34)C2O1	Sm TGR inh 7.1µM (no result: TbPYK inhibitor, RE007 growth inh)
COC(=O)C1=COC(C)C2CN3CCc4c([nH]c5ccccc45)C3CC12 (configuration not stated)	Sm TGR inh 79µM
Cc1ccc2oc(-c3ccccc3)nc2c1	LmPK inhibitor 15.8µM
O=C(CSc1nnc(Cc2cccs2)n1Cc1ccco1)Nc1cc(Cl)cc(Cl)c1	Sm TGR inh 35µM
C/C(=N/NS(=O)(=O)c1ccc(Br)cc1)c1c[nH]c2ccccc12	Sm TGR inh 40µM
CC(C)C(=O)N1CCC(Cc2ccccc2)CC1	none
C#CCOCCOCCOCCNc1nc(N2CCOCC2)nc(N2CCN(C(=O)CCCCCCCCCCNC(=O)Cn3cc(CCCCCN)nn3)CC2)n1	Sm TGR inh inconclusive (no result: LmPK inhibitor, NS1 function inh)
CCOC(=O)c1[nH]c(C)c(CCC(=O)NCc2ccccc2Cl)c1C	none (no result: LmPK inhibitor, SARS PLP yeast, RE007 growth inh, NS1 function inh)
CCOC(=O)c1csc(-c2sccc2Br)n1	LmPK inhibitor 16µM, RE007 growth inh inconclusive
CC1CCC(NC(=O)c2cccc(S(=O)(=O)N3CCN(c4ccccc4)CC3)c2)CC1 (configuration not stated)	none (no result: LmPK inhibitor, NS1 function inh)
O=C(CN1CCOc2ccccc21)NCc1ccco1	Sm TGR inh 50.1µM, NS1 function inh inconclusive
NCCCn1cnc2ccccc21	Sm TGR inh 35.5µM (no result: NS1 function inh)
O=C(CCN1CCN(c2ccccc2)CC1)N/N=C/c1ccc([N+](=O)[O-])o1	Sm TGR inh 32µM (no result: NS1 function inh)
CCOc1ccc(/C=C/c2nc(C#N)c(N3CCN(CC)CC3)o2)cc1	none (no result: LmPK inhibitor, SARS PLP yeast, RE007 growth inh, NS1 function inh)
CCOc1cc(/C=C2\C(=O)ON=C2c2ccccc2)cc(Br)c1O	Sm TGR inh 1.4µM
Cc1ccc(/C=C/C(=O)c2ccc(C)cc2)cc1	none
Cc1nn(-c2ccccc2)c(Cl)c1/C=N/NC(N)=O	none
COC(=O)c1ccc2nc(-c3cccc(N)c3)cn2c1	LmPK inhibitor 25.1µM
S=C(NCc1cccnc1)Nc1cccc2ccccc12	Sm TGR inh 31.6µM
CCOC(=O)/C(C(C)=O)=C1\OC(=O)c2ccccc21	Sm TGR inh 20µM
CN(C)C(=O)CSc1nnc(-c2ccco2)n1-c1ccccc1	none (no result: Sm TGR inh, LmPK inhibitor, SARS PLP yeast, NS1 function inh)
O=C(NCC(c1ccc2c(c1)OCO2)N1CCN(c2ccccc2F)CC1)c1ccccc1F (configuration not stated)	none (no result: LmPK inhibitor, SARS PLP yeast, RE007 growth inh, NS1 function inh)
COc1ccc(C(C)=O)cc1COC(=O)CNC(=O)C1CCCCC1	none (no result: Sm TGR inh, LmPK inhibitor, NS1 function inh)
O=C(CCOc1ccccc1)Nc1ccnn1C1CCN(Cc2ccc(O)cc2)CC1	Sm TGR inh 40µM
COc1ccc(C)cc1-n1nnc(C(=O)Nc2cccc(SC)c2)c1C	none (no result: LmPK inhibitor, SARS PLP yeast, RE007 growth inh, NS1 function inh)
Cn1c(=O)[nH]c(=O)c2c1[nH]c(=S)n2Cc1ccc(Cl)cc1	LmPK inhibitor inconclusive, TbPYK inhibitor 5.6µM (no result: RE007 growth inh)
O=C(Nc1ccc(Cl)cc1)c1ccc(-n2cccn2)c([N+](=O)[O-])c1	none
